Results filed as inconclusive are left out. The source made the active and inactive calls. The call rests on the fitted dose curve; in most records, active means well fitted inhibition curve with a large enough effect; inconclusive means small, poorly fitted or top-dose-only effect; inactive means no such curve, though single readings can be large or run the other way.
Potency means the concentration at half of the fitted maximal effect.

Sequence of Cytochrome P450 3A4 (Homo sapiens) (P08684 whole entry, looked up): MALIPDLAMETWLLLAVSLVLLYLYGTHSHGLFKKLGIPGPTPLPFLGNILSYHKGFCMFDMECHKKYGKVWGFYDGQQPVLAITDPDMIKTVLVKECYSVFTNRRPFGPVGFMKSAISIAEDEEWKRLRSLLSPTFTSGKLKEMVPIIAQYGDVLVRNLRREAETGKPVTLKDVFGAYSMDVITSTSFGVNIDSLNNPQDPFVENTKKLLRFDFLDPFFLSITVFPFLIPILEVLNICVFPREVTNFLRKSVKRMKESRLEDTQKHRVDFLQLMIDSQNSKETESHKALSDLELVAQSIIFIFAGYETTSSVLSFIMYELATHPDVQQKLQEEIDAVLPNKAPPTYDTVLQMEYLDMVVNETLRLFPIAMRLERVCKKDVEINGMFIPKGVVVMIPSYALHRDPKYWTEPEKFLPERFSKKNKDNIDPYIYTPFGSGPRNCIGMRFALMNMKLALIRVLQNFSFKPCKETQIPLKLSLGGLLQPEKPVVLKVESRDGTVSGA

This test concerns the target Cytochrome P450 3A4 (Homo sapiens) (UniProt P08684). Briefly: qHTS Assay for Inhibitors and Substrates of Cytochrome P450 3A4 (AID 884). Further: nearly all actives have a fitted effect of over 50% in size. The settings on record: recombinant CYP3A4, Luciferin-PPXE luminescence; series mostly up to 57.1 µM. The method, then: NIH Molecular Libraries Screening Centers Network [MLSCN]
NIH Chemical Genomics Center [NCGC]
The P450 gene superfamily is involved in the metabolism and clearance of xenobiotics. This assay used human CYP3A4 to measure the dealkylation of luciferin-6' phenylpiperazinylyl (Luciferin-PPXE; […]) to luciferin. The luciferin is then measured by luminescence after the addition of a luciferase detection reagent. Luciferin-PPXE concentration in the assay was equal to its KM for CYP3A4. Inhibitors and some substrates limit the production of luciferin, and decrease measured luminescence.
NCGC Assay Protocol Summary:
Two uL of enzyme and substrate mix (final concentrations: 20nM CYP3A4, 25uM Luciferin-PPXE, 200mM KPO4) were dispensed into a white, solid bottom 1536-well microtiter plate. 23nL of compound was transferred by a pin tool. The plate was incubated at RT for 10 min. Two uL of an NADPH regeneration solution (Promega supplied reagent) was dispensed and the reaction was allowed to continue for 60 min at RT. Then the reaction was stopped by reconstituted luciferin detection buffer. After another 20 min of incubation the plate was read on the ViewLux (Perkin Elmer) at 60 sec exposure and 2x2 binning. This protocol was carried out with Promega-Glo reagents and further information can be found at http://www.promega.com/tbs/tb325/tb325.pdf. Data were normalized to the to AC100 inhibition (57 uM ketoconazole).
Keywords: P450, CYP3A4, Luciferase, MLSMR, MLSCN, NIH Roadmap, qHTS, NCGC
(In general: Quantitative high-throughput screening tests each substance at several concentrations.)
Turning to `CCCn1c(-c2ccc(F)cc2)nc2c(NCCCCN(CC)CC)nc(C)nc21`, the Potency was 10 µM (active).

`CS(=O)(=O)Nc1cccc(-c2ccc3ncnc(NC4CC4)c3c2)c1`: the Potency is 6.31 µM (active).

Regarding `COc1cccc(Nc2ncc3nc(C)c(=O)n(Cc4cccs4)c3n2)c1`, the Potency was 3.98 µM (active).

With `COCCn1c(=O)c(-c2ccc(Cl)cc2)nc2cnc(OC)nc21`, the Potency is 7.94 µM (active).

Regarding `CCCCNc1nc(C)nc2c1nc(-c1ccccc1)n2CCN1CCCC1`, the Potency is 12.6 µM (active).

Regarding `CNc1ncnc2ccc(-c3ccccc3CN(C)C)cc12`, the Potency is 7.94 µM (active).

Regarding `CCN(CC)CCCC(C)n1c(-c2ccccc2)nc2c(N(CCOC)CCOC)nc(C)nc21` (stereo not given), the Potency is 10 µM (active).

Turning to `CCCn1c(C)nc2c(NCCCN(CCO)CCO)nc(C)nc21`, the Potency entry was “inactive”.

On to `CCNc1ncc2nc(C)c(=O)n(-c3ccc(OC)cc3)c2n1`, for which the Potency entry was “inactive”.

As to `O=C(c1cnccn1)N1CCC2(CCCN(c3ccccc3)C2)CC1`, the Potency was 1.58 µM (active).

As to `CN(C)c1ccc(-c2cncnc2NCc2cccs2)cc1`, the Potency is 0.794 µM (active).

`Cn1cccc1C(=O)N1CCC2(CC1)CCN(c1ccc(-c3ccccc3)cc1)CC2`: the Potency result was “inactive”.

With `Cc1nc(NC2CCCCC2)c2nc(-c3ccccc3)n(CCN3CCCCC3)c2n1`, the Potency is 7.94 µM (active).

Consider `Cc1noc(C)c1C(=O)N1CCC[C@@]2(CCN(c3ccccc3)C2)C1`, for which the Potency was 5.01 µM (active).

On to `N#Cc1cccc(-c2nc3cnc(Oc4cccc(Cl)c4)nc3n(C3CC3)c2=O)c1`, for which the Potency entry was “inactive”.

With `COC1=C(OC)C(=O)C(C/C=C(\C)CC/C=C(\C)CC/C=C(\C)CC/C=C(/C)CC/C=C(\C)CC/C=C(\C)CC/C=C(\C)CC/C=C(\C)CC/C=C(\C)CCC=C(C)C)=C(C)C1=O`, the Potency result was “inactive”.

Regarding `CCCCNc1nc(C)nc2c1nc(-c1ccccc1)n2CCCN1CCCCC1C` (stereo not given), the Potency is 6.31 µM (active).

In the case of `Cc1nc(NCCO)c2nc(-c3ccccc3)n(CCCN(C)C)c2n1`, the Potency entry was “inactive”.

As to `CC(C)NC(=O)N1CCC2(CC1)CCN(C(=O)c1cc(C(F)(F)F)cc(C(F)(F)F)c1)CC2`, the Potency result is “inactive”.

`Cc1ccccc1-c1cncnc1N(C)Cc1ccco1`: the Potency was 1.58 µM (active).

`CCCn1c(C)nc2c(NC(C)CN(C)C)nc(C)nc21` (stereo not given): the Potency result is “inactive”.

In the case of `Cc1cccc(CNc2ncncc2-c2ccc3c(c2)OCO3)c1`, the Potency was 0.251 µM (active).

Regarding `CCCC(=O)NCCc1c2n(c3ccc(OC)cc13)Cc1ccccc1-2`, the Potency was 2.51 µM (active).

With `CC(C)(c1cc(Br)c(O)c(Br)c1)c1cc(Br)c(O)c(Br)c1`, the Potency was 15.8 µM (active).

In the case of `Cc1nc(NC2CCCCC2)c2nc(-c3ccccc3)n(CCCN3CCCCC3C)c2n1` (stereo not given), the Potency was 10 µM (active).

Take `CCCn1c(-c2ccc(F)cc2)nc2c(N3CCN(Cc4nc(OC)cc(OC)n4)CC3)nc(C)nc21`: the Potency is 3.98 µM (active).

Consider `O=C(c1ccncc1)N1CCC2(CC1)CN(c1cccc(-c3ccccc3)c1)C2`, for which the Potency was 7.94 µM (active).

As to `O=C(Oc1ccccc1)N1CCC2(CC1)CN(c1ccccc1)C2`, the Potency result was “inactive”.

Take `O=c1c(-c2cccs2)nc2cncnc2n1Cc1ccccc1`: the Potency was 6.31 µM (active).

As to `CC(C)NC(=O)N1CCCC2(CCN(S(=O)(=O)c3ccccc3)CC2)C1`, the Potency was 7.94 µM (active).

As for `CS(=O)(=O)N1CCC2(CCN(C(c3ccccc3)c3ccccc3)CC2)CC1`, the Potency entry is “inactive”.

Take `Fc1ccc(Nc2ncncc2-c2ccoc2)cc1`: the Potency was 0.501 µM (active).

In the case of `COc1ccccc1CCn1c(=O)c(-c2cccc(F)c2)nc2cncnc21`, the Potency is 3.16 µM (active).

For the molecule `O=C(c1cccc(F)c1)N1CCC[C@@]2(CCN(Cc3nccs3)C2)C1`, the Potency is 7.94 µM (active).

In the case of `CCN1CCCC1Cn1c(-c2ccccc2)nc2c(NC3CCCCC3)nc(C)nc21` (stereo not given), the Potency was 12.6 µM (active).

Take `c1cncc(-c2cncnc2-n2ccnc2)c1`: the Potency is 7.94 µM (active).

Consider `O=C(c1cnccn1)N1CCC2(CC1)CCN(C(c1ccccc1)c1ccccc1)CC2`, for which the Potency result is “inactive”.

Regarding `c1csc(CNc2ccnc(-c3ccoc3)n2)c1`, the Potency is 7.94 µM (active).

Consider `COc1ccc(CNc2ncnc3ccc(-c4ccccc4CN(C)C)cc23)c(OC)c1`, for which the Potency was 7.94 µM (active).

With `O=C(Oc1ccccc1)N1CCC2(CC1)CCN(c1ccccc1)CC2`, the Potency entry was “inactive”.

Values taken from PubChem BioAssay (NCATS).
